Most compounds without a hit are left out; they make up all but 7.3% or so of the library.
NPC1 prom act – activators of NPC1 promoter; Huh7 NPC1 promoter luciferase reporter, 24 h; Potency, µM (top dose mostly 9.22 µM), without a hit: top-dose activation, hits mostly activators; actives 2.4% (n = 320,000); note: % of control where 0% means no effect; nearly all actives have a fitted effect of over 60% in size
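NPC1 promoter–luciferase Huh7 cells; 24 h compound; luminescence.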
Rab9 prom act – activates the Rab9 promoter | Huh7 Rab9 promoter-luciferase reporter, luminescence, 24 h | Potency, µM (highest dose often 9.22 µM), inactives show at the highest dose activation, negative = inhibition, usual class: activators | actives 2.8% (n = 320,000) | AID 485297; note: % of control where 0% means no effect; nearly all actives have a fitted effect of over 60% in size
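Luciferase signal after 10 min detection reagent at ambient indicates Rab9 promoter upregulation; stably transfected Huh7 cells were treated 24 h with compound in DMSO at 37 °C, 5% CO2.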
SMN2 splice up – increases expression of the SMN2 splice variant. Potency, µM (series often up to 46.1 µM), without a hit: at the top dose activity change, positive = activation, hits mostly activators. AID 1458. actives 2.8% (n = 210,000). HEK293 SMN2-luciferase splicing reporter, luminescence, 30-36 h; note: % of control where 0% means no effect; nearly all actives have a fitted effect of over 55% in size
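qHTS luciferase splicing reporter: luminescence rises when SMN2 exon 7 is included in transfected HEK293 cells. Compound exposure lasted 30-36 h at 37C, with 4.5 mM final sodium butyrate as control, followed by a ONE-Glo read.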
ELG1 genotox – induces genotoxicity in HEK293T cells with luciferase-tagged ELG1; HEK293T ELG1-luciferase reporter, luminescence, 16 h; Potency, µM (highest dose often 46 µM), for inactives: at the highest dose activity change, positive = activation, most hits filed as activators; actives 1.3% (n = 330,000); AID 504466; note: % of control where 0% means no effect; nearly all actives have a fitted effect of over 60% in size
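Genotoxic stress is detected as increased luminescence from luciferase-tagged ELG1 in HEK293T cells, measured with ONE-Glo after a 16 hr treatment at 37 °C.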
KinaseGlo FLuc – blocks Kinase-Glo luciferase, a counter-screen artifact; Potency, µM (highest dose often 38.3 µM), without a hit: at the top dose activity change, negative = inhibition, hits mostly inhibitors; Q27757; actives 0.28% (n = 200,000); Kinase-Glo luciferase, ATP luminescence, 8 min; note: % is set by controls: 0 for no effect and ±100 for the full control effect; nearly all actives have a fitted effect of over 60% in size
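Kinase-Glo luciferase light output from ATP and luciferin was measured with 10 uM ATP, within the enzyme's linear range. Buffer: 50 mM imidazole pH 7.2, 50 mM KCl, 7 mM MgCl2, 0.01% Tween 20, 0.05% BSA; luminescence read after 8 min at ambient temperature.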
FLuc counter – counter-screen for miR-21 project: firefly luciferase inhibitors or activators; Potency, µM (doses to about 57.5 µM), for inactives: at the highest dose activity change, negative = inhibition, actives largely listed as inhibitors; AID 588342; purified FLuc, Km substrates, luminescence inhibition; P08659; actives 6.9% (n = 360,000);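 note: plate controls were vehicle for no effect and reference inhibitor for full effect; nearly all actives have a fitted effect of over 55% in size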
Target sequence (P08659 whole entry, looked up): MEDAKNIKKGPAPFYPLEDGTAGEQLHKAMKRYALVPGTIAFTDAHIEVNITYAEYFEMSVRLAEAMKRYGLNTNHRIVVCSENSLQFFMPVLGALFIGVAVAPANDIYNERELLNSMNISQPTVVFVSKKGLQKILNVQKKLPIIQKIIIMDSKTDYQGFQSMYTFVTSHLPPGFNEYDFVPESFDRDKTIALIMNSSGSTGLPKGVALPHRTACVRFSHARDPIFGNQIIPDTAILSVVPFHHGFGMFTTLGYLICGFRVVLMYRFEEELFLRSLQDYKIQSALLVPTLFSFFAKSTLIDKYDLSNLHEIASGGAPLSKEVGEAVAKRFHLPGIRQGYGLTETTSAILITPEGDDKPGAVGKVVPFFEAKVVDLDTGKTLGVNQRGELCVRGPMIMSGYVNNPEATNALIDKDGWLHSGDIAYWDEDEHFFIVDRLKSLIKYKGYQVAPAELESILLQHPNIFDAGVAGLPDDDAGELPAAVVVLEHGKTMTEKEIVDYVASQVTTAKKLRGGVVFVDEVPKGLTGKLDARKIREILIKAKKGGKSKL
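Biochemical qHTS of compounds, final roughly 60 µM downward over six points, against 10 nM purified firefly luciferase using Km concentrations of substrates (10 uM D-luciferin, 10 uM ATP) in Tris acetate pH 7.5 buffer; luminescence output.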
* hit, by the source's call; ? = inconclusive; . = no result shown; [ ] = another dose, or the depositor's remark. Calls come from the whole dose curve; as a rule, active = well fitted curve in the direction sought with a large enough effect; inconclusive = small, poorly fitted or top-dose-only effect, or another doubt; inactive = no such curve, though single readings can be large; an effect the other way counts as inactive or inconclusive. Potency is the fitted concentration of half-maximal effect.

SMILES	NPC1 prom act	Rab9 prom act	SMN2 splice up	ELG1 genotox	KinaseGlo FLuc	FLuc counter
Cc1cc2nc(-c3cccc(NC(=O)COc4ccc(C(C)C)cc4)c3)oc2cc1C	.	.	12%	.	.	1.5µM*
CCC(C)NC(=O)c1ccc2c(Cl)c3c(nc2c1)CCC3 (configuration not stated)	2.8µM*	2.5µM*	.	?	.	4.8µM*
COc1cc(C(=O)Nc2cccc3cccnc23)cc(OC)c1OC	1%	-6%	-7%	-8%	-2%	-9%
Cc1oc(C(C)(C)C)cc1C(=O)Nc1ccc2c(c1)OCCO2	.	.	30%	.	1%	12µM*
CCOC(=O)C1CCN(C(=O)c2nn(-c3ccc(C)cc3)c(=O)n(C)c2=O)CC1	.	.	.	.	.	2%
CCOc1ccc(CCNC(=O)Cn2ccc3cc(S(=O)(=O)N4CCCCC4)ccc32)cc1	.	.	.	.	.	0%
COc1ccc2nc(C)cc(SCC(=O)N/N=C/c3ccccc3)c2c1	-2%	-4%	3%	-1%	1%	-2%
COc1cc(SC)ccc1C(=O)Nc1nc2ccccc2[nH]1	-32%	-43%	.	-17%	.	0.014µM*
N/C(=N\OC(=O)COc1ccc(Cl)cc1Br)c1cccnc1	3.2µM*	4µM*	-1%	-11%	-2%	2.7µM*
COc1cccc(CNC(=O)CCc2c(C)nc3c(c(C)nn3-c3ccc(C)c(C)c3)c2C)c1	.	.	-9%	.	.	-5%
CN(C)/C=C/C(=O)c1cnc(-c2ccccc2Cl)s1	2µM*	1.3µM*	13µM*	?	-1%	9.5µM*
Cn1cccc1C(=O)OCC(=O)Nc1ccc2c(c1)OCO2	3.5µM*	2.8µM*	?	?	-3%	17µM*
COc1ccc2c(c1OC)C(=O)OC2Nc1ccccn1 (configuration not stated)	4%	-3%	22%	1%	3%	5%
Cc1cccc(NS(=O)(=O)c2ccc3c(c2)CCN3C(=O)C2CCC2)c1	.	.	-58%	.	.	-12%
O=C(c1ccccc1)c1cc2ccccc2o1	?	?	-6%	?	1%	15µM*
O=C(CCCCCn1c(=O)c2sccc2n(Cc2ccc(Cl)cc2)c1=O)NCc1ccc2c(c1)OCO2	.	.	-3%	.	.	7%
COc1cccc(-c2cc(C(=O)Nc3cccnc3)c3ccccc3n2)c1	0%	4%	.	-14%	.	27µM*
Cc1cccc(/C(N)=N/OC(=O)Cc2cccc3ccccc23)c1	0%	2%	8%	-3%	-1%	0%
CN(C)c1ccc(-c2nc(N3CCNCC3)c3ccccc3n2)cc1	.	.	11µM*	.	-12%	.
Cc1ccc(S(=O)(=O)C2(C(=O)Nc3ccc(Cl)c(C(F)(F)F)c3)CC2)cc1	.	.	-24%	.	.	-4%
COc1cccc(/C=N/Nc2ccc([N+](=O)[O-])cc2)c1O	?	24%	.	?	.	2.4µM*
CSc1cccc(NC(=O)N2CCN(S(=O)(=O)c3ccc4c(ccn4C)c3)CC2)c1	.	.	.	.	.	-4%
O=C(CSc1nc2ccccc2o1)NCC(=O)c1ccccc1	2%	12%	-12%	1%	-2%	7%[2.3 µM]
CCN1C(=O)c2cccc3c(S(=O)(=O)Nc4ccccc4)ccc1c23	-5%	-5%	20µM*	?	-2%	-5%
O=C(N/N=C/c1ccncc1)c1cccc(NC(=O)c2ccccc2Cl)c1	-2%	5%	2%[1.84 µM]	-3%	-1%	?
SMILES	NPC1 prom act	Rab9 prom act	SMN2 splice up	ELG1 genotox	KinaseGlo FLuc	FLuc counter
O=C(Nc1cc(NC(=O)c2ccccc2F)ccc1Cl)c1ccccc1	4%	9%	.	-6%	.	15µM*
O=C(Cn1cnc2c(oc3nc4c(cc32)CCCC4)c1=O)Nc1ccccc1	0%	1%	.	8%	.	4%
CCCCC(=O)N1CCN(c2nc3ccc(F)cc3s2)CC1	0.56µM*	0.5µM*	.	-5%	.	6µM*
Cc1ccc(/C=N/Nc2nnc(Cc3ccccc3)c(=O)[nH]2)o1	-4%	-4%	5%	3%	-3%	1%
CCn1c(Cc2ccccc2)nnc1SCC(=O)Nc1ccc(N2CCOCC2)c(Cl)c1	11%	-2%	-35%	12%	-3%	15µM*
Cc1cc(=O)n(CC(=O)Nc2ccc([N+](=O)[O-])cc2)c(-n2nc(C)cc2C)n1	.	.	.	.	.	7%
